Cruzain Triton: blocks cruzain activity in presence of Triton detergent. purified cruzain, Z-FR-AMC fluorescence, 0.01% Triton. Potency, µM, hits mostly inhibitors. 0.43% of 200,000 active. AID 1478; further: nearly all actives have a fitted effect of over 40% in size
Target sequence (P25779 123-467 limits assumed): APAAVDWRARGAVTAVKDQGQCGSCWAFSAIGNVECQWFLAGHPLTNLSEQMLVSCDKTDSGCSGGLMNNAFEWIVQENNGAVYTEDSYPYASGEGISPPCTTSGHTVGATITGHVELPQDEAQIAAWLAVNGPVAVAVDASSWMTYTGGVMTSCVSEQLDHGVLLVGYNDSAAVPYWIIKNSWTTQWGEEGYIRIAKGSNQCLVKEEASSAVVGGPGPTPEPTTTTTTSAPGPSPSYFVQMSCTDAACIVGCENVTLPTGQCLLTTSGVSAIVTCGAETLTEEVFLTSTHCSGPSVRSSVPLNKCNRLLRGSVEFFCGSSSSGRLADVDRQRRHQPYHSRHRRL
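Enzyme 1.5 nM, Z-FR-AMC 2 uM, NaOAc 100 mM pH 5.5, DTT 5 mM, Triton X-100 0.01%; 15 min RT compound preincubation; kinetic ex360/em450, 60 s delta.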
Cruzain inh noDet: cruzain (T. cruzi) inhibition without detergent; P25779; purified cruzain, Z-FR-AMC fluorescence, no detergent; Potency, µM, most hits filed as inhibitors; 2.3% of 200,000 active; further: nearly all actives have a fitted effect of over 40% in size
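Purified cruzain at 1.5 nM, pre-incubated 15 min with compound at room temperature in 100 mM sodium acetate pH 5.5, 5 mM DTT, 0.00005% Triton X-100. Reaction started with 2 uM Z-FR-AMC; AMC fluorescence increase over 60 s gives rate.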
Large screens that a line does not name were inactive. An excerpt weighted towards active compounds, which were near 2.4% of everything screened. The call rests on the fitted dose curve; in most records, active means well fitted curve in the direction sought with a large enough effect; inconclusive means small, poorly fitted or top-dose-only effect, or another doubt; inactive means no such curve, though single readings can be large; an effect the other way counts as inactive or inconclusive.

Cc1cccc(NC(=S)NC(NC(=O)c2ccco2)C(Cl)(Cl)Cl)c1 (stereo not drawn)	Cruzain Triton 3.16µM
CCC1=Nc2cc(C(=O)NC3CCCC3)ccc2Sc2ccc(Cl)cc21	Cruzain inh noDet 7.94µM
COC(=O)NNC(=O)CCCOc1ccc(Cl)cc1Cl	none
CCOc1ccc(CCNC(=O)c2nn(C)c3c2CSc2ccccc2-3)cc1	none
COC(=O)c1c(NC(=O)CN2C(=O)c3ccccc3C2=O)sc(Cc2ccc3c(c2)OCO3)c1C	Cruzain inh noDet 10µM
CC(C)C(NS(=O)(=O)c1c(Cl)cccc1Cl)C(=O)OCC(=O)c1c[nH]c2ccccc12 (stereo not drawn)	Cruzain inh noDet 32µM
CC(C)c1ccc(NC(=O)c2ccc(NC(=O)CCS(=O)(=O)c3cccs3)cc2)cc1	Cruzain inh noDet 32µM
Cc1ccc(C(=O)Nc2onc3c2CCCC3)cc1	none
CCOc1ccc(NC(=O)C(CC)n2nc(-c3ccc(C)c(C)c3)ccc2=O)cc1 (stereo not drawn)	none
Cc1ccc(NC(=O)C(=O)NCCc2sc(-c3ccc(Cl)cc3)nc2C)cc1C	none
Nc1ccc(Nc2ccccc2N)cc1	Cruzain inh noDet 25.1µM
Cc1ccc(C)c(N2CCN(C(=O)CN3C(=O)CSc4c3c(C)nn4-c3ccccc3)CC2)c1	none
CC(C)Cn1cc(NC(=O)N2CCN(c3ccccc3F)CC2)c2ccccc2c1=O	none
CCOc1ccc(NC(=O)C(C)n2c(=O)cc(-c3ccccc3)c3c(C)nn(C)c32)cc1 (stereo not drawn)	none
COc1ccccc1NC(=O)c1ccc(CN(c2cc(Cl)ccc2C)S(=O)(=O)c2ccccc2)cc1	Cruzain inh noDet 13µM
COc1cc(/C=N/NC(N)=S)ccc1OCC(=O)Nc1ccc(C)c(C)c1	Cruzain Triton 15.8µM, Cruzain inh noDet 12.6µM
Oc1ccccc1-c1nc(/C=C/c2ccccc2Cl)nn1-c1ccccc1	Cruzain inh noDet inconclusive
CCCCn1c(C2CC(=O)N(c3ccc(OCC)cc3)C2)nc2ccccc21 (stereo not drawn)	none
COc1ccc(OC)c(NC(=O)CS(=O)(=O)Cc2nc(-c3ccc(C)cc3)oc2C)c1	none
Cn1ccc2c(OCC(=O)NCc3ccccc3Cl)cccc2c1=O	none
CCc1nn2c(=O)cc(COC(=O)c3ccccc3NC(=O)c3ccc(C(C)(C)C)cc3)nc2s1	none
CCOc1ccc(N=c2oc3cc(O)ccc3cc2C(=O)NCC2CCCO2)cc1 (stereo not drawn)	Cruzain inh noDet 6.3µM
O=C(N/N=C/c1ccccc1)c1ccc(CN2C(=O)c3cccc4cccc2c34)cc1	none
COc1ccc(C2CC(c3ccccc3OC(C)=O)=NN2C(=O)/C=C/c2ccccc2)cc1 (stereo not drawn)	none
CCc1ccccc1NC(=O)c1ccc2c(c1)N(Cc1cccc(Cl)c1)C(=O)c1ccccc1S2(=O)=O	Cruzain inh noDet 15.8µM
CCCCc1ccc(/C=C2/C(=O)ON=C2c2ccccc2)s1	none
CCCCN(C)CCNC(=O)c1ccc(Cn2c(=O)[nH]c3cc(OC)c(OC)cc3c2=O)cc1	none
c1ccc(C2c3c(ccc4ccccc34)Oc3ncn4nc(-c5ccco5)nc4c32)cc1 (stereo not drawn)	Cruzain inh noDet 3.16µM
O=C(CSc1ncc2c(n1)-c1ccc(Cl)cc1N(Cc1ccccc1)S2(=O)=O)Nc1ccc(F)c(F)c1	none
CCCc1nnc(NC(=O)Cc2coc3c(C)c(C)ccc23)s1	none
COCC(=O)Nc1nnc(-c2cccs2)s1	none
CCOc1ccc(CC(=O)Nc2ccc3nc(N4CCCCC4)cc(C)c3c2)cc1OCC	none
COc1ccc(C2c3c(-c4ccccc4O)n[nH]c3C(=O)N2CCc2ccc(OC)c(OC)c2)cc1 (stereo not drawn)	none
O=c1c2ccccc2nc(N2CCN(c3cccc(Cl)c3)CC2)n1-c1ccccc1	none
Cc1ccc2c(Sc3ccc(Cl)cc3)c(C(=O)N3CCC(C)CC3)[nH]c2c1	none
COc1ccc(C2=C(C)C(N3CCC(C(=O)Nc4ccc(F)cc4C)CC3)=NS2(=O)=O)cc1	none
CSc1nc2ccccc2cc1/C=C(\C#N)c1ccc(Cl)c(Cl)c1	Cruzain inh noDet 25.1µM
COc1ccc(C)cc1NC(=O)C1CCN(S(=O)(=O)c2ccc3[nH]c4c(c3c2)CCCCC4)CC1	Cruzain inh noDet 15.8µM
Cn1c(=O)c2c(-c3ccccc3)n3c(c2n(C)c1=O)C(c1cccc([N+](=O)[O-])c1)Nc1ccccc1-3 (stereo not drawn)	none
O=C(CNC(=O)c1ccccc1)NCC(=O)OCC(=O)c1ccc(F)cc1	none
c1ccc2c(c1)nc(N1CCOCC1)c1nnnn12	none
CC(=O)c1cccc(S(=O)(=O)N2CCN(c3nc4cc(C)cc(C)c4cc3C#N)CC2)c1	Cruzain inh noDet 16µM
Cc1nc(NC(=O)c2cccc(-c3cc4ccccc4oc3=O)c2)ccc1Br	Cruzain inh noDet 20µM
Cc1ccccc1C(=O)OCc1cc(=O)n2c(C)csc2n1	none
Cc1ccc(C)c2sc(NC(=O)c3ccc(N4C(=O)CCC4=O)cc3)nc12	Cruzain inh noDet 20µM
CCC1CN(C(=O)N2CCC(C(=O)NCCc3ccccc3Cl)CC2)c2cc(C)ccc2O1 (stereo not drawn)	none
CCOc1ccc(CNCc2c(C(=O)O)c(C)n(Cc3ccc(F)cc3Cl)c2C)cc1	none
Cc1ccc2nc(/C(C#N)=C\c3ccc(Oc4ccc([N+](=O)[O-])cn4)cc3)[nH]c2c1	Cruzain inh noDet 10µM
COc1ccc(C2Nc3ccccc3C(=O)N2Cc2ccco2)cc1CN1C(=O)c2ccccc2C1=O (stereo not drawn)	Cruzain inh noDet inconclusive
Cc1cc(C(=O)COC(=O)CNC(=O)c2ccc(Cl)c(Cl)c2)c(C)n1Cc1ccco1	Cruzain Triton 10µM
COc1cccc(-c2nc(NCc3cnc(C)cn3)c3ccccc3n2)c1	none
O=C(Nc1cccc2ccccc12)NC1CCCc2ccccc21 (stereo not drawn)	Cruzain inh noDet 13µM
Cc1cccc(N2CC(C(=O)Nc3nnc(SCC(=O)Nc4nccs4)s3)CC2=O)c1 (stereo not drawn)	Cruzain inh noDet 6.31µM
CC(C)Oc1ccc(CNC(=O)C2=Cc3ccccc3OC2)cc1	none
CC(C)(C)c1ccc(C(=O)Nc2ccc(Cl)cc2C(=O)c2ccccc2)cc1	none
Cc1ccc(C(=O)NC(=S)Nc2cccc(-c3nc4ccccc4s3)c2)cc1	Cruzain inh noDet inconclusive
CCN1c2ccccc2-c2nc(SCC(=O)Nc3cccc(C)c3C)ncc2S1(=O)=O	none
N#C/C(=C/c1ccc(Oc2ccc([N+](=O)[O-])cn2)cc1)C(=O)N1CCOCC1	Cruzain inh noDet inconclusive
CCOc1ccccc1N1Cc2ccccc2C1	Cruzain inh noDet inconclusive
COc1ccccc1C(=O)Nc1c(C(=O)Nc2cc(Cl)ccc2C)sc2nc(C)cc(C)c12	none
COc1ccc(-c2cnnc(N/N=C/c3ccc(OC)c(OC)c3)n2)cc1	none
Cc1cc(C)cc(NC(=O)CN(c2cccc(C)c2C)S(=O)(=O)c2ccccc2)c1	Cruzain inh noDet inconclusive
CCn1nc(C)c(NC(=O)/C=C/c2ccc(OC)c(COc3ccc(Cl)cc3Br)c2)c1C	none
O=C(Nc1ccc(Br)cn1)c1cccc(-c2cc3ccccc3oc2=O)c1	Cruzain inh noDet inconclusive
